An excerpt weighted towards active compounds, which were near 19% of everything screened.
TDP1 cell noCPT – qHTS for Inhibitors of human tyrosyl-DNA phosphodiesterase 1 (TDP1): qHTS in cells in absence of CPT. DT40 Tdp1-/- hTDP1 cells, no CPT, ATP luminescence, 48 h. Potency, µM (doses to about 46.2 µM), actives largely listed as inhibitors. 420,000 tested, 15% active. AID 686978, 2013; also: nearly all actives have a fitted effect of over 55% in size
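Growth kinetics read by CellTiter-Glo luminescence after ≥48 hr at 37 °C. Cells: DT40 Tdp1-/- stably carrying human TDP1, 400 per well, compound exposure in the absence of CPT (DMSO vehicle).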
HT1080 IDH1KD tx – kills HT-1080 cells with IDH1 knockdown; HT-1080 IDH1 knockdown viability, ATP luminescence, 48 h; 360,000 tested, 2% active; Potency, µM (highest dose often 46.1 µM), actives largely listed as cytotoxic
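In this qHTS, HT-1080 cells depleted of IDH1 are exposed for 48 h at 37 °C to compound titrations. Toxicity is scored from CellTiter-Glo luminescence, with DMSO as full viability and medium alone as none.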
TDP1 cell CPT – DT40-hTDP1 cell growth loss with CPT; 420,000 tested, 12% active; chicken DT40 Tdp1-/-;hTDP1 cells + 20 nM CPT, ATP luminescence, 48 h; AID 686979; Potency, µM (titrated, usually from 46.2 µM), actives largely listed as inhibitors; also: nearly all actives have a fitted effect of over 55% in size
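Cell growth measured by CellTiter-Glo luminescence after a minimum 48 h, 37 C compound exposure with 20 nM CPT in Tdp1-knockout DT40 cells stably expressing hTDP1, seeded 400/well; qHTS titration format.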
HT1080-NT tox – kills 2HG-producing HT-1080-NT fibrosarcoma cells; HT-1080-NT fibrosarcoma viability, CellTiter-Glo ATP luminescence, 48 h; Potency, µM (top dose mostly 46.1 µM), actives largely listed as cytotoxic; 360,000 tested, 1.6% active;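 also: NT is the 2HG producing partner of a matched IDH1 knockdown line; nearly all actives have a fitted effect of over 55% in size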
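750 cells/well, RPMI + 5% FBS; 2 h settle, compound pin-transfer, 48 h at 37 degrees C. CellTiter-Glo 10 min RT, luminescence. Normalized to DMSO and media-only wells.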
IL1B secr inh – blocks inflammasome-driven IL-1 beta release. THP-1 LPS/ATP IL-1B secretion, AlphaLISA, 16 h; stronger effect = lower value. activity change, % at 57.5 µM. 360,000 tested, 4.7% active; in the data active = activity change below about -50%; inconclusive = mostly about -30% to -49%
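Secreted IL-1B measured by AlphaLISA bead assay after 16 h compound exposure of THP-1 cells; compounds (final up to 57.5 uM) added 1 h before LPS (250 ng/mL) and ATP (1.25 mM) stimulation; lower signal means less secretion.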
uPA generation – cell surface uPA generation inhibition | cell surface uPA generation assay, qHTS | AID 540303 | Potency, µM (series often up to 38.3 µM), usual class: inhibitors | 330,000 tested, 0.31% active; active = well fitted inhibition curve with a large enough effect; inconclusive = small, poorly fitted or top-dose-only effect; inactive = no such curve, though single readings can be large or run the other way; tested in mouse RAW 264.7 cells; also: nearly all actives have a fitted effect of over 55% in size
Large screens that a line does not name were inactive; ! = a repeat was not active. Unless noted, calls follow the shape of the dose curve; as a rule, active = well fitted curve in the direction sought with a large enough effect; inconclusive = small, poorly fitted or top-dose-only effect, or another doubt; inactive = no such curve, though single readings can be large; an effect the other way counts as inactive or inconclusive.

COC(=O)C1=C(c2ccccc2)C[C@@H]2CC[C@H]1N2C(=O)N1CCOCC1	TDP1 cell noCPT inconclusive, TDP1 cell CPT inconclusive
CCN1C[C@@]2(COC)C3[C@@H](OC)[C@H]4[C@@H]1[C@@]3(C1C[C@@]3(O)[C@H](OC(=O)c5ccccc5)C1[C@]4(OC(C)=O)[C@@H](O)[C@H]3OC)[C@@H](OC)C[C@H]2O (stereo not given in full)	none
Cc1ccc(CN2Cc3ccc(Br)cc3-n3nncc3C2)cc1	TDP1 cell noCPT inconclusive, TDP1 cell CPT inconclusive (no result: uPA generation)
COc1cc(NC(=O)c2ccco2)ccc1NC(=O)c1ccccc1Cl	TDP1 cell noCPT inconclusive, IL1B secr inh inconclusive
COc1ccc(C=O)cc1	HT1080-NT tox inconclusive
CCN1C[C@]2(COC(=O)c3ccccc3N3C(=O)CC(C)C3=O)CC[C@H](OC)[C@@]34C5C[C@@H]6[C@@H](OC)C[C@@](O)(C5[C@H]6OC)[C@](O)([C@@H](OC)C23)[C@@H]14 (stereo not given in full)	none (no result: HT1080 IDH1KD tx, HT1080-NT tox, IL1B secr inh, uPA generation)
CC1CCCCN1Cc1c[nH]c2ccccc12 (stereo not given)	TDP1 cell noCPT 7.31µM, TDP1 cell CPT 4.11µM, uPA generation inconclusive
C[C@]12CC[C@H](N)CC1=CCC1C2CC[C@@]2(C)C1CC[C@@H]2O (stereo not given in full)	TDP1 cell noCPT inconclusive, HT1080 IDH1KD tx inconclusive, TDP1 cell CPT 18.4µM, HT1080-NT tox inconclusive
COc1ccc(C2NCc3ccc4c(c3-n3cccc32)OCO4)cc1O (stereo not given)	TDP1 cell noCPT 4.6µM, HT1080 IDH1KD tx 1.8µM, TDP1 cell CPT 4.1µM, HT1080-NT tox inconclusive
CCCCCCCSc1cc(OC)c(CCN(C)C)cc1OC	TDP1 cell noCPT inconclusive, TDP1 cell CPT inconclusive, IL1B secr inh -100
COC(=O)C1=C(c2ccc(OC)c(OC)c2)C[C@@H]2CC[C@H]1N2C(=O)NCc1cccc2ccccc12	TDP1 cell noCPT inconclusive, TDP1 cell CPT inconclusive
COC(=O)C1=C(c2cccc(C#N)c2)C[C@@H]2CC[C@H]1N2C(=O)NC(C)C	none
Cc1ccc(C(=O)Nc2c(C(=O)Nc3ccc(C)c(C)c3)sc3nc(C)cc(C)c23)cc1	TDP1 cell noCPT 18µM, TDP1 cell CPT inconclusive (no result: HT1080 IDH1KD tx, HT1080-NT tox, IL1B secr inh, uPA generation)
CC(C)c1ccc(NC(=O)Nc2nc(C(N)CCc3ccccc3)cs2)cc1 (stereo not given)	TDP1 cell noCPT 4.61µM, HT1080 IDH1KD tx 13µM, TDP1 cell CPT 5.8µM, HT1080-NT tox inconclusive, IL1B secr inh -106.1 (no result: uPA generation)
NC(CP(=O)(O)O)C(=O)O (stereo not given)	none (no result: HT1080 IDH1KD tx, HT1080-NT tox, IL1B secr inh, uPA generation)
OC1(c2ccc(Cl)cc2)CCN(Cc2c[nH]c3ccccc23)CC1	TDP1 cell noCPT 16.4µM, HT1080 IDH1KD tx 18.4µM, TDP1 cell CPT 13µM, HT1080-NT tox 18.4µM, IL1B secr inh inconclusive
CN(C)C(=O)Oc1cccc(NC(=O)N2CCOCC2)c1	none
NNC(=O)CP(=O)(c1ccccc1)c1ccccc1	TDP1 cell noCPT 12µM!, TDP1 cell CPT inconclusive
O=P(O)(O)C12CC3CC(CC(C3)C1)C2	none
Cn1c(O)c(N=Nc2ccc(S(=O)(=O)N3CCOCC3)cc2)c(=O)n(C)c1=O	none
Oc1ccc(CN2CCCCC2)c2cccnc12	TDP1 cell noCPT 5.17µM, HT1080 IDH1KD tx 1.41µM, TDP1 cell CPT 5.17µM, HT1080-NT tox 3.16µM, uPA generation inconclusive
COc1ccccc1N1CCN(C(=O)CCC(=O)Nc2nnc(CC(C)C)s2)CC1	TDP1 cell CPT inconclusive
COC(=O)C1=C(c2ccc(C(C)=O)cc2)C[C@@H]2CC[C@H]1N2C(=O)N1CCCC1	TDP1 cell noCPT inconclusive, TDP1 cell CPT inconclusive
O=c1[nH]c(O)c(N=Nc2ccc(SC(F)F)cc2)c(=O)[nH]1	HT1080-NT tox inconclusive
CC(=O)Oc1ccc(/C=C/c2cc(OC(C)=O)cc(OC(C)=O)c2)cc1	TDP1 cell noCPT 12µM, TDP1 cell CPT inconclusive (no result: HT1080 IDH1KD tx, HT1080-NT tox, IL1B secr inh, uPA generation)

High-throughput results from PubChem.
